We go through 7 compounds from PubChem BioAssay (NCI).

The structures appear in SMILES notation. About 83,000 compounds went through this panel and 20% of them were active in at least one assay; those are over-represented in the sample as a whole.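 Note: values are percent growth. 100 is the growth of untreated cells, values between 100 and 0 indicate rising inhibition; between -100 and 0 indicates cell death.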 Values without a mark were called inactive. The source made the active and inactive calls. The calls were made as follows: active = growth percent below 10; inactive = the rest.

What all share (experiment): NCI-60 one-dose screen, 48 h (100 = growth as untreated, 0 = no growth, -100 = all killed)
Conditions in all cases: 10 µM unless noted

In experiment [1] the test system is NCI-H23 lung.
Experiment [2] deals with NCI-H226 lung.
In experiment [3] the test system is NCI-H322M lung.
The test system of experiment [4] is HOP-62 NSCLC.
Experiment [5] relates to NCI-H460 lung.
Experiment [6] concerns HOP-92 NSCLC.
Experiment [7] has as its system NCI-H522 lung.
Experiment [8] has as its system A549/ATCC NSCLC.
Experiment [9] has as its system 786-0 renal.
The test system of experiment [10] is COLO 205 colon.
Experiment [11] concerns DU-145 prostate.
In experiment [12] the test system is K-562 leukemia.
Experiment [13] concerns MALME-3M melanoma.
Experiment [14] relates to MDA-MB-231 breast.
Experiment [15] deals with RXF 393 renal.
Experiment [16] has as its system SF-268 CNS.
Experiment [17] deals with SF-295 CNS.
The test system of experiment [18] is SF-539 CNS.
Experiment [19] relates to UACC-257 melanoma.
The subject of experiment [20] is M14 melanoma.

Turning to `COc1cc2c(/C=C3/C(=O)Nc4ccc(O)cc43)c(Cl)n(Cc3cc(OC)c(OC)c(OC)c3)c2cc1C`, the growth was 41.9% in experiment [1]; 65.5% in experiment [2]; 48.8% in [3]; 40.1% in experiment [4]; 4.32% (active) in experiment [5]; -5.18% (active) in experiment [6]. The growth is 0.662% (active) in [7]; 16.3% in [8]; 15.8% in [9]; 4.15% (active) in [10]; 20.4% in [11]; -30.7% (active) in experiment [12]. The growth is 2.88% (active) in experiment [13]; 61% in experiment [14]; -20.9% (active) in experiment [15]; 24% in experiment [16]; 38.9% in experiment [17]; -16.7% (active) in experiment [18]. Besides, the growth is 20.5% in experiment [19] and 11.5% in [20].
In the case of `Cc1nccc2c3ccc(OCc4cn(-c5ccc(Br)cc5)nn4)cc3n(CCCc3ccccc3)c12`, the growth in [1] was 51.2%; in [2], 91%; in [3], 91.1%; in [4], 110%; in experiment [5], 33.4%; in [6] it was 99.7%. For the same compound, the growth in experiment [7] was 84.9%; in experiment [8] it was 12.2%; in experiment [9], -71.4% (active); in experiment [10], 40.7%; in experiment [11], 48.6%; in [12] it was 14.9%. For the same compound, the growth in experiment [13] was -61.1% (active); in experiment [14], -1.95% (active); in [15], -26.2% (active); in [16], -15.5% (active); in experiment [17], 98.2%; in experiment [18] it was -59.8% (active). Moreover, the growth was -20% (active) in experiment [19] and -81.7% (active) in experiment [20].
`Cc1ccc2nc(-c3ccc(-n4on4-c4ccc(/C=C/c5ccc(-n6on6-c6ccc(-c7nc8ccc(C)cc8s7)cc6)cc5S(=O)(=O)O)c(S(=O)(=O)O)c4)cc3)sc2c1`: the growth in [1] was 105%; in [2], 108%; in experiment [3] it was 112%; in experiment [4], 121%; in experiment [5], 114%; in experiment [6] it was 138%. Further, the growth in [7] was 117%; in [8], 113%; in experiment [9] it was 98.2%; in [10], 119%; in experiment [11] it was 111%; in experiment [12], 99.2%. For the same compound, the growth in experiment [13] is 101%; in experiment [14], 133%; in experiment [15] it was 110%; in experiment [16], 99.8%; in [17], 110%; in experiment [18], 98.7%. The growth in experiment [19] is 110%; in experiment [20] it was 99.5%.
Regarding `O=[N+]([O-])c1cccc(C(c2ccccc2)c2ccccc2)c1`, the growth in [1] was 87.5%; in experiment [2], 76.9%; in [3], 90.6%; in [4], 88.7%; in [5] it was 87.5%; in [6], 63.9%. In addition, the growth in experiment [7] is 79.1%; in [8], 87.7%; in experiment [9], 97.3%; in experiment [10] it was 95.2%; in experiment [11], 110%; in [12], 73.7%. Also, the growth in experiment [13] is 97%; in experiment [14], 83.1%; in experiment [15], 102%; in experiment [16], 99.8%; in experiment [17], 76.7%; in experiment [18], 101%. In addition, the growth in experiment [19] is 102%; in [20], 97%.
As to `CCCCCCCCCCCCCCCC(=O)NS(=O)(=O)OC[C@H]1O[C@@H](n2cnc3c(N)ncnc32)[C@H](O)[C@@H]1O`, the growth in experiment [1] is -39.5% (active); in experiment [2] it was -65.1% (active); in [3], -46.2% (active); in [4], -25% (active); in [5] it was -10.1% (active); in experiment [6], -65.7% (active). The growth in [7] is -33.3% (active); in experiment [8], 9.49% (active); in experiment [9], -69.6% (active); in experiment [10], -62.8% (active); in [11] it was -33.6% (active); in experiment [12], 8.9% (active). Besides, the growth was -51.6% (active) in experiment [13]; -25.6% (active) in experiment [14]; -83.4% (active) in experiment [15]; -42.6% (active) in experiment [16]; -34.6% (active) in experiment [17]; -69.4% (active) in experiment [18]. For the same compound, the values for the growth in experiment [19] and in [20] were -20.7% (active) and -68.2% (active), respectively.
As for `O=C(Nc1ccc(-n2cc(-c3ccncc3)c(-c3ccc(O)c(Cl)c3)n2)cc1)Nc1cc(C(F)(F)F)cc(C(F)(F)F)c1`, the growth in experiment [1] is 47.5%; in experiment [2], 87.8%; in [3], 51.5%; in [4], 71.5%; in experiment [5], 49.3%; in experiment [6] it was 2.56% (active). Besides, the growth in [7] is 79.5%; in experiment [8], 53.6%; in experiment [9], 50.5%; in [10], 28.6%; in experiment [11], 80.6%; in experiment [12], 57.6%. Besides, the growth in experiment [13] was 92.1%; in [14], 78.3%; in experiment [15], 27%; in experiment [16], 70.8%; in experiment [17] it was 19.6%; in experiment [18], 62.4%. For the same compound, the growth in experiment [19] was 90.3%; in experiment [20], 55.6%.
Consider `Nc1ncnc2c1c(C(F)(F)F)cn2[C@@H]1O[C@H](CO)[C@@H](O)[C@H]1O`, for which the growth in experiment [1] is 2.27% (active); in [2] it was -13.8% (active); in [3], 19.5%; in [4], -4.3% (active); in experiment [5], 7.65% (active); in experiment [6], -12.8% (active). For the same compound, the growth in experiment [7] was -14.1% (active); in [8], 10.5%; in experiment [9] it was 13.5%; in [10] it was -42.1% (active); in experiment [11], 17.9%; in experiment [12], 5.69% (active). In addition, the growth in experiment [13] is -16.9% (active); in experiment [14] it was 15.7%; in [15] it was -45.2% (active); in experiment [16], 7.4% (active); in experiment [17], 7.79% (active); in experiment [18], -31.7% (active). Moreover, the growth in experiment [19] was -5.51% (active); in experiment [20], 2.76% (active).
